Measured values reported in PubChem BioAssay AID936 (University of Pittsburgh Molecular Library Screening Center, 2007).
Active and inactive are the calls of the source. How the calls were made is not given here.

assay: redox cycling hydrogen peroxide generation, dose response, artefact control for Plk1 PBD inhibitor project, biochemical, 1 mM DTT (AID 936); settings: Redox cycling H2O2 generation, cell-free

EC50, inactive:
O=C(O)COc1ccc(Br)cc1/C=N/O > 50 µM
O=C1C(C2=C(O)c3ccccc3C2=O)=Nc2ccccc21 > 50 µM
CCC(Sc1nc2n[nH]c(C)c2c(=N)n1-c1cccc(Cl)c1)C(=O)NCCOC (stereo not drawn) > 50 µM
